Bioassay records: PubChem BioAssay, National Center for Advancing Translational Sciences (NCATS)
SARS PLpro yeast: qHTS of Yeast-based Assay for SARS-CoV PLP; Potency, µM (top dose mostly 32.9 µM), for the others: top-dose activity, positive = growth rescue, hits mostly activators; 330,000 compounds, 0.19% hits; S. cerevisiae expressing SARS-CoV PLpro, growth rescue; calls by dose curve; further: potency means the concentration at half of the fitted maximal effect; 0% is about no effect; nearly all actives have a fitted effect of over 55% in size
NS1 function inh: qHTS Assay for Inhibitors of Influenza NS1 Protein Function. Potency, µM (series often up to 46.1 µM), inactives show at the highest dose activity, positive = more growth. 270,000 compounds, 0.4% hits; calls by dose curve; further: potency means the concentration at half of the fitted maximal effect; actives are rising curves; nearly all actives have a fitted effect of over 50% in size
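A cell-based growth assay was used: compounds that relieve NS1-induced slow growth of budding yeast raise OD600. Assay medium was yeast nitrogen base with ammonium sulphate and -URA supplement, pH 6.0, with 2% galactose.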
Pf growth 48h: Primary qHTS for delayed death inhibitors of the malarial parasite plastid, 48 hour incubation; P. falciparum luciferase growth in erythrocytes, 48 h; Potency, µM (doses to about 28.7 µM), without a hit: at the top dose activity change, negative = inhibition, usual class: inhibitors; 310,000 compounds, 5.9% hits; AID 504832, 2011; further: potency means the concentration at half of the fitted maximal effect; on the % scale 0 is the no-effect control and ±100 the full control effect
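Luciferase-expressing P. falciparum in infected erythrocytes (2% hematocrit, 0.1% parasitemia final) in RPMI 1640/0.5% Albumax were exposed to compound for 48 hours at 37 C, 5% CO2; growth read as luminescence.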
Pf growth 96h: Primary qHTS for delayed death inhibitors of the malarial parasite plastid, 96 hour incubation; P. falciparum luciferase reporter growth, 96 h; Potency, µM (highest dose often 28.7 µM), without a hit: at the highest dose activity change, negative = inhibition, usual class: inhibitors; 320,000 compounds, 6.9% hits; further: potency means the concentration at half of the fitted maximal effect; on the % scale 0 is the no-effect control and ±100 the full control effect
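Erythrocytes infected with luciferase-expressing P. falciparum were dispensed at 2% hematocrit and 0.05% parasitemia (final), then incubated with compounds 96 hours at 37 C in 5% CO2. Luminescence after detection reagent addition reported growth.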
Cycloheximide cs: Cycloheximide Counterscreen for Small Molecule Inhibitors of Shiga Toxin; cell reporter, cycloheximide protein synthesis inhibition counterscreen; max response, %; 300,000 compounds, 12% hits; in the data active means max response mostly above about 13%, no sharp cut-off; inactive means mostly below about 14%; further: read at 38.3 µM for the half of the compounds with a filed dose; 0% is about no effect
Shiga toxin inh: A qHTS for Small Molecule Inhibitors of Shiga Toxin; inhibition, % at 38.7 µM; Vero cells, Shiga toxin protein synthesis inhibition reporter; AID 2315, 2010; 290,000 compounds, 9.2% hits; in the data active means inhibition mostly above about 28%, no sharp cut-off; inactive means mostly below about 43%; further: 0% is about no effect
An asterisk follows results filed as active; i = inactive; ? = inconclusive; . = not tested or not shown; [ ] = another dose, or the depositor's remark. Rows were chosen to be rich in hits. Some 21% of all compounds tested hit in one or more screens of this group. Unless noted, the call rests on the fitted dose curve; in most records, active means well fitted inhibition curve with a large enough effect; inconclusive means small, poorly fitted or top-dose-only effect, or another doubt; inactive means no such curve, though single readings can be large or run the other way.

SMILES | SARS PLpro yeast | NS1 function inh | Pf growth 48h | Pf growth 96h | Cycloheximide cs | Shiga toxin inh
C=CCn1nnc2sc3c(c2c1=O)CCC(C)C3 (stereo unspecified) | 4% | -85% | . | -21% | 29* | 49*
COC(=O)c1sc2cnccc2c1N | -1% | -16% | . | . | -2 | -18
COc1ccccc1-c1cc(C(=O)N/N=C/c2ccc(C)s2)c2ccccc2n1 | 12%[6.58 µM] | ? | . | 1.5µM* | 0 | 8
c1csc(Cc2nc3ccccc3[nH]2)c1 | -2% | -10% | 16% | 2% | 24* | 35
Cc1ccc(OCC(=O)Nc2ccncc2)cc1 | -9% | -9% | 17% | ? | 10 | -2
CC1CCN(S(=O)(=O)c2ccc(NC(=O)CN3C(=O)NC(C)(c4ccccc4)C3=O)cc2)CC1 (stereo unspecified) | -4% | . | -12% | ? | . | .
Fc1cccc(Cl)c1CNc1ccc(N2CCCC2)cc1 | 0% | 5% | ? | 23% | 29* | 22
O=C(COc1ccccc1)N1CCN(S(=O)(=O)c2cccc([N+](=O)[O-])c2)CC1 | 1% | . | -3% | -19% | -9 | -18
COc1ccccc1CN=c1c([N+](=O)[O-])nn(-c2ccc3c(c2)OCCO3)n1O | -7% | -8% | -12% | -21% | 62* | 31*
COc1ccc(Nc2ncnc3c2cnn3-c2cccc(C)c2)cc1OC | 0% | 3% | 20% | 11% | -2 | 27
COc1cc2c(cc1OC)CN(CC(=O)Nc1ccc(Cl)c(S(=O)(=O)N(C)C)c1)CC2 | -1% | . | 13µM* | ? | 7 | 24
COCCCn1c(SCc2cccc(C(F)(F)F)c2)nc2cc(OC)c(OC)cc2c1=N | -30% | -23% | ? | ? | -5 | -15
Cc1ccc(S(=O)(=O)NCCC(=O)OCC(=O)N2CCCC2=O)cc1C | 0% | . | -8% | 41% | . | .
COc1ccc(C(=O)Oc2cccc(/C=N/NC(N)=S)c2)cc1 | 14% | 12% | 37% | -1% | 16* | 51*
O=C(c1cc2c(s1)-c1ccccc1OC2)N1CCc2ccccc2C1 | -35% | -18% | 75% | ? | 87* | 56*
CN(C)C(=O)C1C2NC(=S)N(c3ccccc3)C1(C)Oc1ccccc12 (stereo unspecified) | -2% | . | 6% | ? | 10 | 2
O=C(CN1C(=O)c2cccc3cccc(c23)C1=O)NCCN1CCOCC1 | -2% | . | 13% | ? | -1 | 17
O=S(=O)(Nc1ccc(N2CCCCC2)cc1)c1ccccc1F | 0% | 1% | ? | ? | 16* | 36
COC(=O)CCC(=O)OC1(C)C(=O)C=C2C=C(C3CC3)N(Cc3ccc(OC)cc3)C=C2C1=O (stereo unspecified) | 2% | 9% | ? | ? | -3 | -6
COc1ccc(CCNC(N)=S)cc1OC | 9% | 9% | 21% | 10µM* | -2 | 4
C/C(=N/NS(=O)(=O)c1ccc(C)cc1)c1c[nH]c2ccccc12 | -6% | -7% | 0% | 1.3µM* | -1 | -4
COc1ccc(S(=O)(=O)N2CCOCC2)cc1NC(=O)CN1CCC(Cc2ccccc2)CC1 | 1% | -30% | 12µM* | 4.7µM* | -3 | -13
COc1ccc(N2CCN(C(=O)CN(C)S(=O)(=O)c3cnc[nH]3)CC2)cc1 | 7% | 8% | -4% | -5% | -3 | -13
C/C(Cn1cnc([N+](=O)[O-])n1)=N\NC(=O)c1ccc(O)cc1O | 1% | 4% | 43% | ? | 42* | 87*
O=C(c1cc2cc(Cl)ccc2[nH]1)N1CCN(C(=O)c2ccco2)CC1 | ? | 17% | ? | ? | 6 | 2
SMILES | SARS PLpro yeast | NS1 function inh | Pf growth 48h | Pf growth 96h | Cycloheximide cs | Shiga toxin inh
CCOC(=O)c1csc(Nc2nc3ccc(F)cc3s2)n1 | -14% | -22% | ? | -4% | 20* | 23*
C=C(C)CSc1nc2sc3c(c2c(=O)n1-c1ccccc1)CCN(C)C3 | 1% | ? | 1.5µM* | 0.83µM* | -5 | -10
CCOC(=O)c1sc(NC(=O)/C=C/c2cnn(CC)c2C)c(C(=O)OCC)c1C | 2% | 12% | ? | 8.3µM* | -4 | -1
C=CCNC(=O)/C(=C\c1ccc(Br)cc1)NC(=O)c1ccccc1OC | 2% | -4% | -46% | 19% | -1 | -5
COc1cccc(-c2csc(NC3OC(=O)c4c3ccc(OC)c4OC)n2)c1 (stereo unspecified) | -3% | -9% | 86% | 144% | 46* | 42
O=C(O)c1ccc2c(c1)C(=O)N([C@H](Cc1c[nH]c3ccccc13)C(=O)O)C2=O | 1% | . | ? | 15% | 15 | 19
